Test results reported in PubChem BioAssay (NCATS).
Inconclusive results are not listed. Unless noted, the call rests on the fitted dose curve; in most records, active means well fitted curve in either direction with a large enough effect (not every such curve was filed as active); inconclusive means small, poorly fitted or top-dose-only effect, or another doubt; inactive means flat fitted curve, though single readings scatter.

Columns and labels:
[1] = AP1 Signaling Pathway (AID 357); details: ME-180 AP-1-bla reporter, EGF-induced, beta-lactamase ratio, 5 h; at 17.2 µM (top of the series) unless noted;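 further: ME-180 reporter cells stimulated with EGF at its EC50 level; on the % scale 0 is the no-effect control and ±100 the full control effect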
Procedure, shortened: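 Modulation of EGF-driven AP-1 transcription was assessed with a beta-lactamase reporter in ME-180 cells. Compound and EC50 EGF were co-incubated 5 hours at 37 °C before 2.5-hour CCF4 loading at room temperature and dual-emission reading.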

[2] = NFAT Signaling Pathway (AID 444); details: Jurkat NFAT-bla M1, carbachol, beta-lactamase ratio, 5 h; at 17.2 µM (top of the series) unless noted;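 further: carbachol stimulus at about its EC50 of 1 µM final; on the % scale 0 is the no-effect control and ±100 the full control effect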
Procedure, shortened: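 Jurkat cells carrying an NFAT-driven β-lactamase reporter and co-transfected muscarinic M1 receptor were treated with compound plus carbachol (1 uM final, an EC50 level) for 5 h at 37 °C. CCF4 loading followed for 1 h at RT; 460/530 nm ratio gave %activity.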

[3] = Stat Signaling Pathway (AID 446); details: ME-180 SIE beta-lactamase reporter, IL-6 stimulated, 5 h; at 17.2 µM (top of the series) unless noted;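 further: ME-180 cervical cancer cells given 40 pM IL-6 alongside compound; SIE-controlled beta-lactamase reporter measured as 460/530 nm FRET emission ratio; on the % scale 0 is the no-effect control and ±100 the full control effect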
Procedure, shortened: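 Reporter line: ME-180 cervical carcinoma, SIE-beta-lactamase. Treatment: compound with 40 pM IL-6, 5 hrs, 37 C, in low-serum OPTI-MEM with 10 mM HEPES pH 7.3. Detection: 460/530 nm fluorescence.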

[4] = molecular target: Glucocorticoid receptor (Homo sapiens) (UniProt P04150); experiment: GR-GFP Redistribution (AID 450;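 active means compounds whose dose series gives a full or clear partial fitted curve of increased nuclear translocation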; further: potency means the concentration at half of the fitted maximal effect)
Chain of Glucocorticoid receptor (Homo sapiens) (P04150 whole entry, looked up): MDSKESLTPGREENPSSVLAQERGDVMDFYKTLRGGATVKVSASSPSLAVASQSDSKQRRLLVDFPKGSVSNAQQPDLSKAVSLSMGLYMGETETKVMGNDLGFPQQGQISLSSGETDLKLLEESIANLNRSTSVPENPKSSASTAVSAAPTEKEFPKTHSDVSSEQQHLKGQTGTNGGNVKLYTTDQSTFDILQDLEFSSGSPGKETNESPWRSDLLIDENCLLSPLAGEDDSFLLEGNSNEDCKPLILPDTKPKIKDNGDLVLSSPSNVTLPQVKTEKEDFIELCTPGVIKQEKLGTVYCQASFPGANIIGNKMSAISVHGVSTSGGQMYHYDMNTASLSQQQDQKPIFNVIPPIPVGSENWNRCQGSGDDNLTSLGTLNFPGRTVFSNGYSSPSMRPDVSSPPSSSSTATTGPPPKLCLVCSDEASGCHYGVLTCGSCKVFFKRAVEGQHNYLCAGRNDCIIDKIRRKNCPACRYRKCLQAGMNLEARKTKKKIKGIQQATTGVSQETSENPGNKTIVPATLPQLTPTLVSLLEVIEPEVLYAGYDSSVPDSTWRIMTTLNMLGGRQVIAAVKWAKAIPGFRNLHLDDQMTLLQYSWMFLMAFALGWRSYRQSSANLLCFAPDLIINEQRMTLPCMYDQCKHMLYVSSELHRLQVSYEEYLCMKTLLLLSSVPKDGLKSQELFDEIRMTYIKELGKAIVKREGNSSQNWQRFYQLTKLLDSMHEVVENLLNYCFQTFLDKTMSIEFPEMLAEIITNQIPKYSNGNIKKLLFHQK

Clc1ccc(-n2ncc3c(N4CCCC4)ncnc32)cc1
inactive: activity change, negative = inhibition [1] 3% | activity change, negative = inhibition [2] 6.28% | activity, negative = inhibition [3] -0.254% | Potency [4] > 20.6 µM

Cn1c(Cn2cnc(Cl)c2Cl)nc2ccccc21
inactive: activity change, negative = inhibition [1] 2.26% | activity change, negative = inhibition [2] -0.211% | activity, negative = inhibition [3] 7.94% | Potency [4] > 20.6 µM

CCc1nc(N2CCOCC2)c(C#N)c2c1CCCC2
inactive: activity change, negative = inhibition [1] -3.85% | activity change, negative = inhibition [2] -21.8% | activity, negative = inhibition [3] -7.54% | Potency [4] > 20.6 µM

N#CCCSCc1ccc(OCC(=O)O)cc1
inactive: activity change, negative = inhibition [1] 2.01% | activity change, negative = inhibition [2] -0.583% | activity, negative = inhibition [3] 0.185% | Potency [4] > 20.6 µM

Cc1ccc(C2/C(=C(/O)c3cnn(-c4ccccc4)c3C)C(=O)C(=O)N2CCN2CCOCC2)o1 (centres undefined)
inactive: activity change, negative = inhibition [1] -8.72% | activity change, negative = inhibition [2] 16.8% | activity, negative = inhibition [3] -14.9% | Potency [4] > 20.6 µM

Cc1cc2c(c(=O)o1)C(CC(C)C)C(C#N)=C(N)O2 (centres undefined)
inactive: activity change, negative = inhibition [1] 14.1% | activity change, negative = inhibition [2] 4.64% | activity, negative = inhibition [3] 1.38% | Potency [4] > 20.6 µM

CCOC(=O)Cn1c(SC)nc2sc3c(c2c1=O)CC(C)(C)OC3
inactive: activity change, negative = inhibition [1] 3.62% | activity change, negative = inhibition [2] 10.2% | activity, negative = inhibition [3] -3.19% | Potency [4] > 20.6 µM

Clc1nc(-c2n[nH]nc2Cl)n[nH]1
inactive: activity change, negative = inhibition [1] 14.2% | activity change, negative = inhibition [2] -2.11% | activity, negative = inhibition [3] 5.38% | Potency [4] > 20.6 µM

CCOc1cc(CN2CCOCC2)cc(C(C)=O)c1
inactive: activity change, negative = inhibition [1] 14.3% | activity change, negative = inhibition [2] -4.27% | activity, negative = inhibition [3] 1.95% | Potency [4] > 20.6 µM

Cc1cc(O)c(C(C)C)cc1N=C1CSC(=O)N1
inactive: activity change, negative = inhibition [1] -11.9% | activity change, negative = inhibition [2] -9.06% | activity, negative = inhibition [3] -6.54% | Potency [4] > 20.6 µM

Cc1ccc(C#N)c(SCc2cc3c(cc2Cl)OCO3)n1
inactive: activity change, negative = inhibition [1] 12.7% | activity change, negative = inhibition [2] -1.4% | activity, negative = inhibition [3] 4.71% | Potency [4] > 20.6 µM

CN1c2ccccc2N(C)C1c1c(O)ccc2ccccc12
inactive: activity change, negative = inhibition [1] -1.37% | activity change, negative = inhibition [2] -27.9% | activity, negative = inhibition [3] -4.67% | Potency [4] > 20.6 µM

Cc1cc(C)cc(CC2CC(=O)N(c3cc(C)on3)C2=O)c1 (centres undefined)
inactive: activity change, negative = inhibition [1] -8.62% | activity change, negative = inhibition [2] -3.65% | activity, negative = inhibition [3] -12.9% | Potency [4] > 20.6 µM

CCOC(=O)c1[nH]c2ccccc2c1NC(=O)CN(C)C
inactive: activity change, negative = inhibition [1] 1.77% | activity change, negative = inhibition [2] -6.47% | activity, negative = inhibition [3] 1.63% | Potency [4] > 20.6 µM

COC(=O)c1c(-n2cnnn2)sc(C)c1C
inactive: activity change, negative = inhibition [1] -20.5% | activity change, negative = inhibition [2] 2.79% | activity, negative = inhibition [3] 6.13% | Potency [4] > 20.6 µM

CCOc1ccc(C2C(C(=O)c3ccc(C)o3)=C(O)C(=O)N2CCN2CCOCC2)cc1OC (centres undefined)
inactive: activity change, negative = inhibition [1] 0.475% | activity change, negative = inhibition [2] 4.63% | activity, negative = inhibition [3] 0.944% | Potency [4] > 20.6 µM

COc1ccc(C(O)C(CN2CCOCC2)c2ccccc2)cc1 (centres undefined)
inactive: activity change, negative = inhibition [1] -1.55% | activity change, negative = inhibition [2] 7.08% | activity, negative = inhibition [3] 8.61% | Potency [4] > 20.6 µM

CC1(C)CC(=O)C2=C(C1)N(Cc1ccco1)C(=O)C2(O)C(F)(F)F (centres undefined)
inactive: activity change, negative = inhibition [1] 11.1% | activity change, negative = inhibition [2] -3.91% | activity, negative = inhibition [3] -2.61% | Potency [4] > 20.6 µM

Cc1ccc(C(=O)/C=C/Nc2ccccn2)cc1
inactive: activity change, negative = inhibition [1] 11% | activity change, negative = inhibition [2] 23.5% | activity, negative = inhibition [3] -4.63% | Potency [4] > 20.6 µM

COc1ccc(C2N3CC4(C)CN2CC(C)(C3)C4O)cc1OC (centres undefined)
inactive: activity change, negative = inhibition [1] 9.87% | activity change, negative = inhibition [2] -5.44% | activity, negative = inhibition [3] 15.4% | Potency [4] > 20.6 µM

Cn1c(=O)n(Cc2ccccc2)c(=O)c2c1nc(NCC1CCCO1)n2Cc1ccccc1 (centres undefined)
inactive: activity change, negative = inhibition [1] -28.9% | activity change, negative = inhibition [2] -16.1% | activity, negative = inhibition [3] -15.3% | Potency [4] > 20.6 µM

C=CCn1c(=S)[nH]c2ccccc2c1=O
inactive: activity change, negative = inhibition [1] -3% | activity change, negative = inhibition [2] 10.1% | activity, negative = inhibition [3] 4.87% | Potency [4] > 20.6 µM

Cc1cc(C)n(CC(=O)n2c3c(c4ccccc42)CCCC3)n1
inactive: activity change, negative = inhibition [1] 5.13% | activity change, negative = inhibition [2] 0.496% | activity, negative = inhibition [3] 9.09% | Potency [4] > 20.6 µM

CCCc1nnc(NC(=O)Nc2ccccc2OC)s1
inactive: activity change, negative = inhibition [1] 0.551% | activity change, negative = inhibition [2] 25% | activity, negative = inhibition [3] -4.19% | Potency [4] > 20.6 µM

O=C(CN1C(=O)c2ccccc2S1(=O)=O)c1ccccc1
inactive: activity change, negative = inhibition [1] 9.24% | activity change, negative = inhibition [2] -11.7% | activity, negative = inhibition [3] 3.52% | Potency [4] > 20.6 µM

CCCCC1CC1C(=O)Nc1ccc(OC)c(OC)c1 (centres undefined)
inactive: activity change, negative = inhibition [1] -2.76% | activity change, negative = inhibition [2] 3.38% | activity, negative = inhibition [3] 6.67% | Potency [4] > 20.6 µM
